Screening results deposited in PubChem by National Center for Advancing Translational Sciences (NCATS).
Six1-Eya2 inh: blocks human Six1 binding to Eya2; AID 651725; 0.56% of 360,000 active; activity change, % (no concentration beside the values); AlphaScreen GST-Six1/His-Eya2 binding, biochemical; hits give low values; in the data active means activity change below about -65%; inconclusive means mostly about -30% to -63%
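Compounds are tested against tagged Six1 and Eya2 proteins bridged by glutathione donor and nickel acceptor beads; after a one-hour incubation at 37 °C without light, AlphaScreen emission is recorded.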
DT40 TDP1 CPT: DT40-hTDP1 cell growth loss with CPT; AID 686979; 12% of 420,000 active; chicken DT40 Tdp1-/-;hTDP1 cells + 20 nM CPT, ATP luminescence, 48 h; Potency, µM (titrated, usually from 46.2 µM), hits mostly inhibitors; further: nearly all actives have a fitted effect of over 55% in size
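Cell growth measured by CellTiter-Glo luminescence after a minimum 48 h, 37 C compound exposure with 20 nM CPT in Tdp1-knockout DT40 cells stably expressing hTDP1, seeded 400/well; qHTS titration format.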
IL-1B inflam inh: blocks inflammasome-driven IL-1 beta release | THP-1 LPS/ATP IL-1B secretion, AlphaLISA, 16 h; hits give low values | activity change, % at 57.5 µM | 4.7% of 360,000 active; in the data active means activity change below about -50%; inconclusive means mostly about -30% to -49%
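Secreted IL-1B measured by AlphaLISA bead assay after 16 h compound exposure of THP-1 cells; compounds (final up to 57.5 uM) added 1 h before LPS (250 ng/mL) and ATP (1.25 mM) stimulation; lower signal means less secretion.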
DT40 TDP1 no CPT: qHTS for Inhibitors of human tyrosyl-DNA phosphodiesterase 1 (TDP1): qHTS in cells in absence of CPT; DT40 Tdp1-/- hTDP1 cells, no CPT, ATP luminescence, 48 h; Potency, µM (titrated, usually from 46.2 µM), most hits filed as inhibitors; 15% of 420,000 active; AID 686978, 2013; further: nearly all actives have a fitted effect of over 55% in size
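Readout: luminescence from CellTiter-Glo after 30 min in the dark at RT. Cells: DT40 Tdp1-/- with stable hTDP1, 400/well. Exposure: compounds alone, ≥48 hr, 37 °C.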
CtBP-E1A blk: CtBP/E1A binding inhibition. AlphaScreen GST-E1A/His-CtBP binding, 1536-well; hits give low values. activity change, % (test concentration not listed). 0.49% of 340,000 active; in the data active means activity change below about -65%; inconclusive means mostly about -30% to -63%
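AlphaScreen with 125 nM GST-E1A and 125 nM His-CtBP (5X stocks) in Tris pH 8.0, 300 mM NaCl, BSA, Tween 20, TCEP. Compounds preincubated 2 h at 37 deg C, then glutathione donor/nickel acceptor beads added for 1 h at 37 deg C in dark.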
TDP1 inh: inhibitors of human tyrosyl-DNA phosphodiesterase TDP1 | Q9NUW8 | recombinant TDP1, AlphaScreen DNA substrate cleavage | Potency, µM (series often up to 130 µM), usual class: inhibitors | 0.28% of 350,000 active; further: nearly all actives have a fitted effect of over 40% in size
Target sequence (Q9NUW8 whole entry, looked up): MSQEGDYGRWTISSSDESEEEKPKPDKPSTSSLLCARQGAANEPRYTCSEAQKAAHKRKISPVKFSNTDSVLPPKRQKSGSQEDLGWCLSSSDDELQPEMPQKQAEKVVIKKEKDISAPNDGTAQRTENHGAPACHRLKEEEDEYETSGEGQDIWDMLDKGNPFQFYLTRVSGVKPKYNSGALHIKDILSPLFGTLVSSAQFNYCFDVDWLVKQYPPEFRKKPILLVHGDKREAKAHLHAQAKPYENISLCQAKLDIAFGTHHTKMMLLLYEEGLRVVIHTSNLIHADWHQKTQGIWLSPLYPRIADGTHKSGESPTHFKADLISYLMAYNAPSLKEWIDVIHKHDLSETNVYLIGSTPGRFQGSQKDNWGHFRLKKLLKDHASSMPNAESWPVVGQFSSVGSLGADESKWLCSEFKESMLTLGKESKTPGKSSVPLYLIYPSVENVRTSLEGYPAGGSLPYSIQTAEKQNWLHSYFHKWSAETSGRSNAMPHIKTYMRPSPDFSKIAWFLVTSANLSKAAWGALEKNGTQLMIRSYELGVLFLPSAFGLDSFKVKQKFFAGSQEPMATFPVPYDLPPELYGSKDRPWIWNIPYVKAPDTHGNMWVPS
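Recombinant human Tdp1 (E. coli-expressed, 1 nM final) preincubated with compounds 15 min at room temperature, then 5'-biotin/3'-phosphotyrosine-FITC DNA substrate (15 nM final) added for 5 min. AlphaScreen beads (10 ug/ml final) added 10 min; cleavage lowers signal.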
Numbers stand for hits; n = inactive; u = inconclusive; x = no result given; [ ] = another dose, or the depositor's remark. Compounds with a hit are over-represented: about 18% of the library has one in this group of screens. Unless noted, the call rests on the fitted dose curve; in most records, active means well fitted curve in the direction sought with a large enough effect; inconclusive means small, poorly fitted or top-dose-only effect, or another doubt; inactive means no such curve, though single readings can be large; an effect the other way counts as inactive or inconclusive.

SMILES	Six1-Eya2 inh	DT40 TDP1 CPT	IL-1B inflam inh	DT40 TDP1 no CPT	CtBP-E1A blk	TDP1 inh
O=C(NCc1ccccn1)C1CC(=O)N(C2CCCC2)C1 (stereo not given)	n	n	n	n	n	x
CCOCCn1ccc2c(OCC(=O)Nc3ccccc3F)cccc2c1=O	n	u	n	u	n	n
COc1ccc(Nc2cc(C)nc(NCc3ccccc3)n2)cc1	n	5.2µM	-99	4.6µM	n	n
CCOC(=O)c1cnc2ccc(Cl)cc2c1Nc1ccc(N2CCOCC2)cc1	x	14.6µM	x	14.6µM	x	x
C[C@@H](NC(=O)c1nc[nH]c1C(=O)N[C@@H](Cc1ccccc1)C(=O)OCc1ccccc1)c1ccccc1	n	u	n	18µM	n	n
COC(=O)c1ccc(-c2csc(NC(=O)c3c(C)noc3C)n2)cc1	n	16.4µM	n	20.6µM	n	n
Cc1ccc(N2C(=O)CC(N(CCc3ccccc3)C(=S)Nc3ccc(N(C)C)cc3)C2=O)cc1 (stereo not given)	n	18.4µM	u	u	n	n
Cc1cccc(OCc2nnc(SCC(=O)NCc3ccc4c(c3)OCO4)o2)c1	n	n	n	n	n	x
O=c1c(C=NCC2CCCO2)c(-c2ccccc2)[nH]n1-c1ccc([N+](=O)[O-])cc1 (stereo not given)	n	u	n	u	n	n
Cc1noc(C)c1COC(=O)c1cc(S(=O)(=O)N2CCOCC2)ccc1F	n	n	n	n	x	n
C[C@]12c3[nH]c4ccc(Cl)cc4c3CCN1C(=O)[C@@H](CC(=O)NCCC1=CCCCC1)C[C@@H]2C(=O)N1CCCCC1	n	n	n	n	n	n
CCCCCC(=O)N1C[C@@H](n2cc(-c3ccc(F)cc3)nn2)[C@H](O)C[C@@H]1c1ccccc1	n	u	n	u	n	x
CCCCOC(=O)c1ccc(NC(=O)C(=O)NCC2CCCO2)cc1 (stereo not given)	n	u	n	u	n	n
CC(=O)c1c(C)[nH]c(C(=O)CSc2nnc(C3CCCCC3)n2N)c1C	n	18µM	n	13µM	n	n
CC1CC=CC2C1C(=O)N(Cc1ccccc1)C2c1ccc(F)c(Br)c1 (stereo not given)	x	x	x	x	x	n
CC(=O)N1CCN(C(=O)C(Cc2ccccc2)NC(=O)c2ccccc2)CC1 (stereo not given)	n	n	n	n	x	n
Cc1c(C(=O)N2CCOCC2)oc2c1-c1nn(CC(=O)NCc3ccccc3)cc1CC2	x	u	x	u	x	n
CCOC(=O)[C@]12CCCC=C1N(Cc1cccc3ccccc13)C(=O)[C@H](CC(=O)NCc1cccs1)C2	n	u	n	23µM	n	x
O=C(c1[nH]c(C(F)(F)F)nc1-c1ccccc1)N1CCN(c2ccccc2)CC1	n	4.6µM	n	4.1µM	n	x
CCCN(CCC)S(=O)(=O)c1cc(CN2C(=O)c3cccnc3C2=O)ccc1OC	n	n	n	n	n	x
Cc1cccc(NC(=O)/C(=C/c2cccc([N+](=O)[O-])c2)NC(=O)c2cccs2)c1	n	n	n	1.8µM	n	n
Cn1c(CCCNC(=O)c2ccccc2)nc2ccccc21	n	n	n	n	n	n
CC(=O)c1cccc(NC(=O)C(C)OC(=O)CCCN=C2NS(=O)(=O)c3ccccc32)c1 (stereo not given)	n	n	n	n	n	n
Cc1ccc2onc(CNC(=O)NCc3cccc(Cl)c3)c2c1	x	n	x	u	x	n
Cc1ccc2c(c1)-c1c(cnn1CC(=O)N1CCN(c3cc(C)ccc3C)CC1)CO2	x	u	x	18µM	x	n
SMILES	Six1-Eya2 inh	DT40 TDP1 CPT	IL-1B inflam inh	DT40 TDP1 no CPT	CtBP-E1A blk	TDP1 inh
CC(C)(C)OC(=O)NCCCCCc1nnc(SCc2c(F)cccc2Cl)o1	n	n	n	20.6µM	n	x
OCCN(CCO)CC(O)COc1ccc2c(c1)OCO2 (stereo not given)	n	n	n	n	n	n
Cc1ccc(C(=O)NCc2ccc3c(c2)OCO3)c(Cl)c1	n	n	n	n	n	x
Cc1ccc(OCC(=O)N/N=C/C=C/c2ccco2)c(Br)c1	n	18µM	n	u	n	n
CCOC(=O)C1CN(Cc2ccccc2)C(=O)C1=O (stereo not given)	n	n	n	n	n	x
COc1ccc(-c2csc(NC(=O)CSc3nnc(Nc4ccccc4C)s3)n2)cc1	n	6.5µM	n	6.5µM	n	n
CCNc1nc2c(c(=O)n(C)c(=O)n2C)n1Cc1ccc(Cl)cc1	n	3.7µM	n	6.5µM	n	x
COc1ccc(/C=C/C(=O)Nc2cccc(S(=O)(=O)NC3=NCCCCC3)c2)c(OC)c1	u	16µM	n	12µM	u	n
FC(F)(F)c1cc(NCc2cccs2)n2ncnc2n1	n	n	n	n	n	n
COc1cccc(OC)c1C(=O)Nc1nc2ccc([N+](=O)[O-])cc2s1	n	n	n	n	n	n
CCNc1c2c(nc3ccccc13)CC(C)(C)CC2=O	n	u	n	u	n	n
O=S1(=O)c2c(F)cccc2OC(COCc2ccccc2)CN1C1CCCC1 (stereo not given)	n	u	n	20.6µM	n	x
C/C(=N\NC(=O)c1cccc(Cl)c1)C1C(=O)c2ccccc2C1=O	n	0.92µM	n	0.82µM	u	n
Cc1cc2cc(C)c3nnc(SCC(=O)Nc4ccc(S(=O)(=O)N5CCCCC5C)cc4)n3c2cc1C (stereo not given)	n	u	n	10.3µM	n	n
Cn1c(OCc2cccnc2)nc2c1c(=O)n(Cc1ccc(Cl)cc1)c(=O)n2C	n	12µM	n	18µM	n	x
COc1ccc(/C(C)=N\Nc2nc(-c3ccccc3)cc(=O)[nH]2)cc1	n	n	n	n	n	n
O=C(CN1CCN(Cc2ccccc2Cl)C1=O)NCCc1ccc(Cl)cc1	x	n	x	u	x	n[12.3 µM]
